What is called AC50 is the midpoint of the concentration-response curve, whichever way the signal moves.

This passage reports outcome and AC50 results from PubChem BioAssay (EPA / NIEHS).

Read-out in experiment [1]: Macrophage colony-stimulating factor (MCSF), CSF1 (gene 1435)
The experiment can be described thus: BSK_hDFCGF_MCSF: BioMAP Diversity Plus: hDFCGF Assay for Macrophage colony-stimulating factor (MCSF) Biomarker Activity (AID 2283060). To be noted: primary human foreskin fibroblasts; actives raise or lower the signal. Put shortly: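 Human foreskin primary fibroblasts were treated with test chemical for 24 h, and M-CSF was then measured by ELISA. Data were fitted bidirectionally against DMSO as the negative control and activity baseline.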

A short description of experiment [2]: BSK_hDFCGF_SRB: Viability Assessment in the BioMAP Diversity Plus: hDFCGF Assay (AID 2283061).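 Also: cells exposed to compound for 24 h before the read.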 To be noted: primary human foreskin fibroblasts. Put shortly:
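Human foreskin primary fibroblasts were treated with compound and assessed 24 h after dosing. Total protein was measured by sulforhodamine B staining (0.1% SRB after 10% TCA fixation, 560 nm read) as a cytotoxicity marker, with bidirectional fitting against DMSO baseline.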

Read-out in experiment [3]: TIMP metallopeptidase inhibitor 1 (TIMP1), TIMP1 (gene 7076)
Put plainly: BSK_hDFCGF_TIMP1: BioMAP Diversity Plus: hDFCGF Assay for TIMP metallopeptidase inhibitor 1 (TIMP1) Biomarker Activity (AID 2283062). The note with it: primary human foreskin fibroblasts; actives raise or lower the signal. In a few lines:
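Primary human foreskin fibroblasts in the hDFCGF system were dosed with compound for 24 h, then TIMP-1 was measured by ELISA. Activity was fitted bidirectionally relative to DMSO control; parallel SRB staining assessed cytotoxicity.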

Read-out in experiment [4]: Monokine induced gamma interferon (MIG), CXCL9 (gene 4283)
The experiment can be described thus: BSK_hDFCGF_MIG: BioMAP Diversity Plus: hDFCGF Assay for Monokine induced gamma interferon (MIG) Biomarker Activity (AID 2283063). To be noted: primary human foreskin fibroblasts; actives raise or lower the signal. Put shortly:
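ELISA read-out of MIG from primary human dermal fibroblasts 24 h post-dosing. Gain or loss of signal fitted bidirectionally, DMSO as baseline.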

Read-out in experiment [5]: Matrix Metallopeptidase 1 (MMP1), MMP1 (gene 4312)
The experiment can be described thus: BSK_hDFCGF_MMP1: BioMAP Diversity Plus: hDFCGF Assay for Matrix Metallopeptidase 1 (MMP1) Biomarker Activity (AID 2283064). The note with it: primary human foreskin fibroblasts; actives raise or lower the signal. In a few lines: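 hDFCGF primary fibroblasts (human foreskin); chemical added; 24 h; MMP1 by ELISA; bidirectional fit vs DMSO.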

Read-out in experiment [6]: Vascular cell adhesion molecule 1 (VCAM1), VCAM1 (gene 7412)
Put plainly: BSK_hDFCGF_VCAM1: BioMAP Diversity Plus: hDFCGF Assay for Vascular cell adhesion molecule 1 (VCAM1) Biomarker Activity (AID 2283065).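 As to AC50: VCAM-1 protein level quantified by ELISA after 24 h chemical exposure.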 The note with it: primary human foreskin fibroblasts; actives raise or lower the signal. In a few lines:
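Primary human foreskin fibroblasts (hDFCGF system) were dosed with chemical and VCAM-1 was measured by ELISA 24 h later. Bidirectional curve fitting used DMSO as negative control and activity baseline.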

Read-out in experiment [7]: Plasminogen activator inhibitor-1 (PAI1), SERPINE1 (gene 5054)
The experiment can be described thus: BSK_hDFCGF_PAI1: BioMAP Diversity Plus: hDFCGF Assay for Plasminogen activator inhibitor-1 (PAI1) Biomarker Activity (AID 2283066). To be noted: primary human foreskin fibroblasts; actives raise or lower the signal. In a few lines: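 Primary dermal fibroblasts (human foreskin), hDFCGF system; compound 24 h; PAI-1 by ELISA; bidirectional fit vs DMSO control.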

Read-out in experiment [8]: Intercellular Adhesion Molecule 1 (ICAM1), ICAM1 (gene 3383)
The experiment can be described thus: BSK_KF3CT_ICAM1: BioMAP Diversity Plus: KF3CT Assay for Intercellular Adhesion Molecule 1 (ICAM1) Biomarker Activity (AID 2283067). To be noted: primary human keratinocytes with fibroblasts; actives raise or lower the signal. Put shortly: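 Human keratinocyte plus foreskin fibroblast primary co-culture was exposed to chemical for 24 h. ICAM-1 was then quantified by ELISA, and the data were fit bidirectionally against DMSO as the negative control and baseline.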

Read-out in experiment [9]: Interferon-gamma inducible Protein 10 (IP10), CXCL10 (gene 3627)
Put plainly: BSK_KF3CT_IP10: BioMAP Diversity Plus: KF3CT Assay for Interferon-gamma inducible Protein 10 (IP10) Biomarker Activity (AID 2283068). To be noted: primary human keratinocytes with fibroblasts; actives raise or lower the signal. In a few lines: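 In a primary skin co-culture of keratinocytes and fibroblasts, IP-10 is quantified by ELISA at 24 h after dosing. SRB staining of parallel wells monitors overt toxicity. Curves are fitted both directions against DMSO.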

Experiment [10] can be described thus: BSK_KF3CT_SRB: Viability Assessment in the BioMAP Diversity Plus: KF3CT Assay (AID 2283069).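 Also: fitted for both signal gain and loss against DMSO baseline.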 The note with it: primary human keratinocytes with fibroblasts. Put shortly: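 Keratinocytes co-cultured with foreskin fibroblasts (human primary); chemical added, 24 h; fix 10% TCA, stain 0.1% SRB, A560. Bidirectional fit vs DMSO.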
Read-out in experiment [11]: Interleukin-1 alpha (IL1a), IL1A (gene 3552)
The experiment can be described thus: BSK_KF3CT_IL1a: BioMAP Diversity Plus: KF3CT Assay for Interleukin-1 alpha (IL1a) Biomarker Activity (AID 2283070). To be noted: primary human keratinocytes with fibroblasts; actives raise or lower the signal. In a few lines:
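Chemicals were dosed onto co-cultured human keratinocytes and foreskin fibroblasts, IL-1a was quantified by ELISA at 24 h, and activity was fitted in both directions relative to DMSO controls.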

Read-out in experiment [12]: TIMP metallopeptidase inhibitor 2 (TIMP2), TIMP2 (gene 7077)
Put plainly: BSK_KF3CT_TIMP2: BioMAP Diversity Plus: KF3CT Assay for TIMP metallopeptidase inhibitor 2 (TIMP2) Biomarker Activity (AID 2283071). The note with it: primary human keratinocytes with fibroblasts; actives raise or lower the signal. In a few lines: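 Cells: human keratinocytes co-cultured with foreskin fibroblasts. Treat with chemical, 24 h. Measure TIMP-2 by ELISA; fit curves bidirectionally vs DMSO baseline.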

Read-out in experiment [13]: C-C motif chemokine 2 (Homo sapiens) (UniProt P13500)
Put plainly: BSK_KF3CT_MCP1: BioMAP Diversity Plus: KF3CT Assay for Monocyte Chemoattractant Protein 1 (MCP1/CCL2) Biomarker Activity (AID 2283073). To be noted: primary human keratinocytes with fibroblasts; actives raise or lower the signal. Put shortly: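 Human keratinocyte plus foreskin fibroblast primary co-culture exposed to chemical for 24 h. MCP-1 levels measured by ELISA. Bidirectional curve fitting relative to DMSO negative control as baseline.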

Read-out in experiment [14]: Matrix Metallopeptidase 9 (MMP9), MMP9 (gene 4318)
The experiment can be described thus: BSK_KF3CT_MMP9: BioMAP Diversity Plus: KF3CT Assay for Matrix Metallopeptidase 9 (MMP9) Biomarker Activity (AID 2283074). The note with it: primary human keratinocytes with fibroblasts; actives raise or lower the signal. Put shortly: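 Human keratinocyte/foreskin fibroblast co-culture; compound added; 24 h; MMP-9 by ELISA; bidirectional fit vs DMSO baseline.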

Read-out in experiment [15]: urokinase plasminogen activator (uPA), PLAU (gene 5328)
The experiment can be described thus: BSK_KF3CT_uPA: BioMAP Diversity Plus: KF3CT Assay for urokinase plasminogen activator (uPA) Biomarker Activity (AID 2283075). To be noted: primary human keratinocytes with fibroblasts; actives raise or lower the signal. Put shortly: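 ELISA readout of uPA, analyzed for signal gain or loss relative to DMSO, from a human primary keratinocyte–foreskin fibroblast co-culture measured 24 h after chemical treatment.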

Read-out in a further experiment: CD40, CD40 (gene 958)
Put plainly: BSK_LPS_CD40: BioMAP Diversity Plus: LPS Assay for CD40 Biomarker Activity (AID 2283076). The note with it: primary human HUVEC with PBMC; actives raise or lower the signal. In a few lines: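 Primary human umbilical vein endothelial cells co-cultured with peripheral blood mononuclear cells, LPS-stimulated, were dosed with chemical and read 24 h later. CD40 levels were measured by ELISA and fitted bidirectionally against DMSO as negative control and baseline.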

Read-out in experiment [16]: E-selectin (Homo sapiens) (UniProt P16581)
The experiment can be described thus: BSK_LPS_Eselectin: BioMAP Diversity Plus: LPS Assay for Eselectin Biomarker Activity (AID 2283077). The note with it: primary human HUVEC with PBMC; actives raise or lower the signal. In a few lines:
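Human umbilical vein endothelial cells co-cultured with peripheral blood mononuclear cells under LPS stimulation; E-selectin measured by ELISA 24 h after chemical dosing. Activity fitted bidirectionally against DMSO as negative control and baseline.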

Read-out in experiment [17]: Interleukin-8 (IL8), CXCL8 (gene 3576)
The experiment can be described thus: BSK_LPS_IL8: BioMAP Diversity Plus: LPS Assay for Interleukin-8 (IL8) Biomarker Activity (AID 2283078). To be noted: primary human HUVEC with PBMC; actives raise or lower the signal. In a few lines:
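Human umbilical vein endothelial cells co-cultured with PBMC were stimulated with LPS; IL-8 levels were measured by ELISA 24 h after chemical dosing. Activity was fitted bidirectionally against DMSO as negative control and baseline.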

Experiment [18] can be described thus: BSK_LPS_SRB: Viability Assessment in the BioMAP Diversity Plus: LPS Assay (AID 2283079).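 Also: total protein by sulforhodamine B absorbance as a cytotoxicity measure; measured one day after compound addition; fitted in both directions against DMSO so loss or gain of signal counts.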 To be noted: primary human HUVEC with PBMC. In a few lines: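 Human umbilical vein endothelial cells co-cultured with PBMC (LPS system) were dosed for 24 h. Total protein was stained with 0.1% sulforhodamine B after 10% TCA fixation, read at 560 nm, and fitted bidirectionally against DMSO baseline.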

Read-out in experiment [19]: Interleukin-1 alpha (IL1a), IL1A (gene 3552)
The experiment can be described thus: BSK_LPS_IL1a: BioMAP Diversity Plus: LPS Assay for Interleukin-1 alpha (IL1a) Biomarker Activity (AID 2283080). The note with it: primary human HUVEC with PBMC; actives raise or lower the signal. In a few lines: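 Human umbilical vein endothelial cells co-cultured with peripheral blood mononuclear cells were LPS-stimulated and exposed to test chemicals for 24 h. IL-1 alpha was quantified by ELISA, with bidirectional curve fitting against DMSO as the negative control and baseline.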

Several values for one entry are separate records, joined by “and”; a condition that tells them apart may be missing. Equal values may be shown once. Some compounds were tested as several samples or in several runs, with calls that do not always agree. Activity calls are given as the source filed them. The calls were made as follows: active = hit-call score of the fitted dose curve at least 0.9, where 1 is the maximum; inactive = score below 0.9.

Sequence of E-selectin (Homo sapiens) (P16581 whole entry, looked up): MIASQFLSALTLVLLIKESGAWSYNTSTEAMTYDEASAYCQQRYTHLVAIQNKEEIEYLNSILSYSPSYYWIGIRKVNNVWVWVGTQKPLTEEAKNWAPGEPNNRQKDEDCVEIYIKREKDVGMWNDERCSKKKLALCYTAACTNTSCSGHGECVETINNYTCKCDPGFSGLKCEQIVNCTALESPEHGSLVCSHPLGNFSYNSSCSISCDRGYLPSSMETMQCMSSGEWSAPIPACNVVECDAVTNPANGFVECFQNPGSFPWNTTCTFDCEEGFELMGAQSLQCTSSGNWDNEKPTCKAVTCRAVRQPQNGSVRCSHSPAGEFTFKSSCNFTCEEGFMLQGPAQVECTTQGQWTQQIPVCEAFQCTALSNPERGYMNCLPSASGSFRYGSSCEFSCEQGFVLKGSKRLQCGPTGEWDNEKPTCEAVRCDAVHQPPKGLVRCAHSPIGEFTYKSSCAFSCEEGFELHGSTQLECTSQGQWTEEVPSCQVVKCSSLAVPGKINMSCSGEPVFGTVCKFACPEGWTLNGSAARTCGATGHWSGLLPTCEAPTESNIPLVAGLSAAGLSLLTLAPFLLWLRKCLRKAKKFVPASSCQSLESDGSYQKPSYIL

As for `FC(F)(F)C(F)(F)C(F)(F)C(F)(F)C(F)(F)C(F)(F)CCS`, the outcome in experiment [1], in experiment [2], in experiment [3], in experiment [4], in [5] and in experiment [6] was inactive. Besides, the result in experiment [7], in [8], in [9], in [10], in experiment [11] and in [12] was inactive. The outcome in [13] was “inactive”; in experiment [14], “inactive”; in experiment [15], “inactive”; with CD40, CD40 (gene 958), “inactive”; in experiment [16], “inactive”; in [17], “inactive”. Further, the result in [18] and in experiment [19] was inactive.

In the case of `O=C(O)C(F)(OC(F)(F)C(F)(OC(F)(F)C(F)(OC(F)(F)C(F)(F)C(F)(F)F)C(F)(F)F)C(F)(F)F)C(F)(F)F` (stereo not given), the result in experiment [1], in [2], in experiment [3], in [4], in [5] and in [6] was inactive. For the same compound, the result in experiment [7], in experiment [8], in experiment [9], in experiment [10], in experiment [11] and in experiment [12] was inactive. Also, the outcome in [13] is “inactive”; in experiment [14], “inactive”; in [15] it was “inactive”; in the experiment with CD40, CD40 (gene 958), “inactive”; in experiment [16] it was “inactive”; in [17] it was “inactive”. The result in [18] was inactive.

`FC(F)(F)C(F)(F)C(F)(F)C(F)(F)C(F)(F)CCI`: the concentration at half-maximal activity (AC50) in experiment [1] was 23.4 µM (active); in [4] it was 30 µM (active); in [5] it was 8.91 µM (active); in [6] it was 38.6 µM (active) and 32.6 µM (active). For the same compound, the outcome in experiment [1], in experiment [2], in experiment [3], in [4], in experiment [5] and in experiment [7] was inactive. Moreover, the result in [8], in experiment [9], in experiment [10], in [11], in experiment [12] and in experiment [13] was inactive. In addition, the outcome was “inactive” in [15]; “inactive” with CD40, CD40 (gene 958); “inactive” in [16]; “inactive” in experiment [17]; “inactive” in experiment [18].

As for `CCCCC(CC)COP(=O)(O)OCC(CC)CCCC` (stereo not given), the half-maximal activity concentration (AC50) in [1] is 33.9 µM (active) and 31.3 µM (active); in experiment [2], 30.6 µM (active) and 29.9 µM (active); in experiment [3], 30.8 µM (active); in [4], 31.6 µM (active); in experiment [5], 12 µM (active) and 13.7 µM (active); in experiment [6], 37.6 µM (active) and 32 µM (active). The AC50 in experiment [7] is 27.5 µM (active) and 33.5 µM (active); in [9] it was 26.5 µM (active) and 27.2 µM (active); in experiment [12] it was 25.5 µM (active) and 28.3 µM (active); in experiment [13], 31.2 µM (active) and 20 µM (active). In addition, the outcome in [3], in [4], in experiment [8], in [10], in [11] and in [15] was inactive. Further, the outcome with CD40, CD40 (gene 958) was “inactive”; in experiment [16] it was “inactive”; in experiment [17], “inactive”; in [18], “inactive”.
